Results: PubChem BioAssay
For some of these results: Entries with a potency or affinity are not part of this list. The source made the active and inactive calls. Unless noted, no rule for the calls is given here.

Tests used:
[1] = antimalarial activity against Dd2 strain (AID 2302;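 active = growth inhibition above 50% at the single 2 µM test dose, taken to imply half-maximal potency below 2 µM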;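 also: 0% = DMSO untreated growth and 100% = chloroquine plus artemisinin killed control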); settings: P. falciparum Dd2 in RBCs, LDH growth readout, 72 h; at 2 µM; active compounds read high
[2] = human hepatoma cell viability loss – ATP luminescence, cytotoxicity control for P. falciparum antimalarial project, primary screen (AID 2303;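 active = inhibition above 50%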;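 also: 0% = DMSO wells and 100% = digitonin-killed cells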); settings: HepG2 viability, 24-48 h, at 10 µM, active compounds read high
[3] = biological target: L-lactate dehydrogenase (Plasmodium falciparum (isolate CDC / Honduras)) (UniProt Q27743); assay: PfLDH activity inhibition – cell lysate, 3D7 strain, counter-screen for P. falciparum growth inhibition project (AID 2304);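 also: 0% = vehicle and 100% = reference inhibitor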; settings: P. falciparum 3D7 crude extract, LDH APAD/NBT absorbance; at 2 µM; active compounds read high
[4] = inhibition of 3D7 malaria parasite growth – strain 3D7 (AID 2306);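 also: 0% = DMSO wells and 100% = chloroquine plus artemisinin control wells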; settings: P. falciparum 3D7 erythrocytic growth, LDH absorbance, 72 h; at 2 µM; active compounds read high
[5] = biological target: Calcium-dependent protein kinase 1 (Plasmodium falciparum (isolate 3D7)) (UniProt P62344); assay: PfCDPK1 kinase inhibitors, biochemical, TCAMS library (AID 1159585; cut-off not given, nearly all actives have IC50 up to about 0.98 µM;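 also: inhibitors leave more ATP so luminescence rises with inhibition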); settings: recombinant PfCDPK1, Kinase-Glo ATP depletion luminescence
[6] = biological target: Plasmodium falciparum protein kinase 6 (PK6, PF3D7_1337100) (UniProt Q8IDW1); assay: PfPK6 kinase inhibitors, biochemical, TCAMS library (AID 1159586); settings: recombinant PfPK6, Kinase-Glo ATP depletion luminescence
[7] = biological target: Protein kinase 7 (PK7), Plasmodium falciparum 3D7 (PF3D7_0213400) (UniProt Q7YTF7); assay: inhibition of Plasmodium PK7 catalytic activity – biochemical, TCAMS antimalarial set, Kinase-Glo luminescence (AID 1159587); settings: recombinant PfPK7, Kinase-Glo ATP depletion luminescence
[8] = biological target: Calcium-dependent protein kinase 4 (Plasmodium falciparum (isolate 3D7)) (UniProt Q8IBS5); assay: PfCDPK4 kinase inhibitors, biochemical, TCAMS library (AID 1159588; cut-off not given, nearly all actives have IC50 up to about 0.91 µM); settings: recombinant PfCDPK4, Kinase-Glo ATP depletion luminescence
Calcium-dependent protein kinase 4 (Plasmodium falciparum (isolate 3D7)), sequence (Q8IBS5 whole entry, looked up): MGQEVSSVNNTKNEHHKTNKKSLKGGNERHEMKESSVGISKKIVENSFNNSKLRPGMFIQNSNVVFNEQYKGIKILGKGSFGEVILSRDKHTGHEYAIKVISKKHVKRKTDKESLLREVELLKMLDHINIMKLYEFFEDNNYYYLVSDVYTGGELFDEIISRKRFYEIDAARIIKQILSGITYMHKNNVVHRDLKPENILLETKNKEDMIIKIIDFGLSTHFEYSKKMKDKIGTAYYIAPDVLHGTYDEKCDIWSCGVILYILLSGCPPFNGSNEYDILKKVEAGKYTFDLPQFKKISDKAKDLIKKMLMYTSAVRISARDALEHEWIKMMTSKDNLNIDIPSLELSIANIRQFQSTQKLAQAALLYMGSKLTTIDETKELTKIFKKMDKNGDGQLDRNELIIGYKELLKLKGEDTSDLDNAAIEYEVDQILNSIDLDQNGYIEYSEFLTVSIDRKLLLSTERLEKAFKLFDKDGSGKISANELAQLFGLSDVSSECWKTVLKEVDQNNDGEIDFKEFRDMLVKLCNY

Plasmodium falciparum protein kinase 6 (PK6, PF3D7_1337100), sequence (Q8IDW1 1-305): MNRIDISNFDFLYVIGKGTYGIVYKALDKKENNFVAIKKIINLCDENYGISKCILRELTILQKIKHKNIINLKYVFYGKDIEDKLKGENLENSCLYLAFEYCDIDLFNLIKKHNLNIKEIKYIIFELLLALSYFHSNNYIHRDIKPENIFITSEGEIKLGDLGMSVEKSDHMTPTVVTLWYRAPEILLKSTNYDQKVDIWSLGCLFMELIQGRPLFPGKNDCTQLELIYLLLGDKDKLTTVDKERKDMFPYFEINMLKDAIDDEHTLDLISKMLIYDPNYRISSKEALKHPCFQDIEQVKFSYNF
Calcium-dependent protein kinase 1 (Plasmodium falciparum (isolate 3D7)), sequence (P62344 whole entry, looked up): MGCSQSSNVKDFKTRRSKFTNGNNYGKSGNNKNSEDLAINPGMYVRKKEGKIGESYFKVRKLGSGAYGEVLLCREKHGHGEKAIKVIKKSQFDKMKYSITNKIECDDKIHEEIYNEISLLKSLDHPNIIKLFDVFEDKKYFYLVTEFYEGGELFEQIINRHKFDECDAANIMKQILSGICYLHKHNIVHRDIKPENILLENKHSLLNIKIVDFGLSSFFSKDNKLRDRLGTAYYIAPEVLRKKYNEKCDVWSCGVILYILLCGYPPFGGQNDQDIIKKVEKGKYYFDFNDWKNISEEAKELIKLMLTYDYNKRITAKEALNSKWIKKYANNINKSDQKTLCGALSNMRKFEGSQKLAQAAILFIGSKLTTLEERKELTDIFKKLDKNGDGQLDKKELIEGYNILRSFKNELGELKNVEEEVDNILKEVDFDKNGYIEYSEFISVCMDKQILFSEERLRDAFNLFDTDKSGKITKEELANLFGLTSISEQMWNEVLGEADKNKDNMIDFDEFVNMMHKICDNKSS
Protein kinase 7 (PK7), Plasmodium falciparum 3D7 (PF3D7_0213400), sequence (Q7YTF7 1-343): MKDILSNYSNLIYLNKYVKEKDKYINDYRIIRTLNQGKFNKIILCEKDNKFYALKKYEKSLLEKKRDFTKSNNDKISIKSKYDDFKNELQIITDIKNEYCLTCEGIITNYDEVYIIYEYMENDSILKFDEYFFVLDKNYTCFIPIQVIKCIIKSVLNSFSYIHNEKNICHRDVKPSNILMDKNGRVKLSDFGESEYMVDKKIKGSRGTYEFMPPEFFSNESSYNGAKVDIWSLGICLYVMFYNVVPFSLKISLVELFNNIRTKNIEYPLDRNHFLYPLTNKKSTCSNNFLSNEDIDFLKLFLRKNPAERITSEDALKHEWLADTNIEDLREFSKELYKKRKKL
L-lactate dehydrogenase (Plasmodium falciparum (isolate CDC / Honduras)), sequence (Q27743 whole entry, looked up): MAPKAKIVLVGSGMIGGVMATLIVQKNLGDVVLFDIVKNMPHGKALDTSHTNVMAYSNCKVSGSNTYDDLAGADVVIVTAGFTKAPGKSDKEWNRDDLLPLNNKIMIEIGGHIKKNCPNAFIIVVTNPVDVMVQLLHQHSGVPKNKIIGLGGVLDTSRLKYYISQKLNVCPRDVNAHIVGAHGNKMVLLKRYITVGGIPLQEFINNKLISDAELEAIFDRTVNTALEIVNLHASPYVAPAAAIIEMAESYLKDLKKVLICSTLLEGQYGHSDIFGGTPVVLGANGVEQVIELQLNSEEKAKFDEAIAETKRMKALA

O=C(Nc1ccccc1)c1nn(CCCN2CCC(N3CCCC3)CC2)cc1-c1ccc(Cl)c(Cl)c1
inactive: inhibition [2] 31% | inhibition [3] -2% | outcome [5] | outcome [6] | outcome [7] | outcome [8]
active: growth inhibition [1] 98% | growth inhibition [4] 103%

Cn1cnc2c(Nc3ccncc3)nc(-c3ccc(OC(F)(F)F)cc3)nc21
active: growth inhibition [1] 65% | growth inhibition [4] 102%
inactive: inhibition [2] 28% | inhibition [3] -1% | outcome [5] | outcome [6] | outcome [7] | outcome [8]

COc1ccccc1Cc1c(C)nc2nc(N)nc(N)c2c1C
inactive: growth inhibition [1] 2% | inhibition [3] -3% | outcome [5] | outcome [6] | outcome [7] | outcome [8]
active: inhibition [2] 69% | growth inhibition [4] 96%

Cc1ncc([N+](=O)[O-])n1CCOC(=O)NC(Nc1ccc(Br)cc1)C(Cl)(Cl)Cl (stereo not drawn)
inactive: inhibition [2] 0% | inhibition [3] 5% | outcome [5] | outcome [6] | outcome [7] | outcome [8]
active: growth inhibition [1] 102% | growth inhibition [4] 99%

COc1ccc(C2CC(c3cccs3)=NN2C(=O)CNc2ccccc2F)cc1OC (stereo not drawn)
active: growth inhibition [4] 87%
inactive: growth inhibition [1] 45% | inhibition [2] 11% | inhibition [3] 2% | outcome [5] | outcome [6] | outcome [7] | outcome [8]

CC(C)(C)Oc1ccc(CC2NC3(C(=O)N(Cc4ccc(C(C)(C)C)cc4)c4ccccc43)C3C(=O)N(c4ccc(Br)cc4)C(=O)C23)cc1 (stereo not drawn)
inactive: inhibition [2] 24% | inhibition [3] 0% | outcome [5] | outcome [6] | outcome [7] | outcome [8]
active: growth inhibition [1] 94% | growth inhibition [4] 94%

NC1=NC(c2ccccc2)(c2ccccc2)C(=O)N1Cc1ccc(-c2ccncc2)cc1
inactive: inhibition [2] 20% | inhibition [3] 5% | outcome [5] | outcome [6] | outcome [7] | outcome [8]
active: growth inhibition [1] 74% | growth inhibition [4] 96%

COc1ccc(NC(=O)Nc2ccc(-c3ccncc3)c(Cl)c2)cc1N1CCN(C)CC1
active: growth inhibition [1] 62% | growth inhibition [4] 98%
inactive: inhibition [2] 19% | inhibition [3] 3% | outcome [5] | outcome [6] | outcome [7] | outcome [8]

OC(CNc1ccnc(Nc2cccc(CCN3CCOCC3)c2)n1)c1ccccc1 (stereo not drawn)
inactive: growth inhibition [1] 14% | inhibition [2] 34% | inhibition [3] -1% | outcome [5] | outcome [6] | outcome [7] | outcome [8]
active: growth inhibition [4] 102%

O=C(/C=C/c1ccc(Cl)c(Cl)c1)NCCCCCN1CCCN(C(=O)Nc2ccc(Cl)c(Cl)c2)CC1
active: inhibition [2] 55% | growth inhibition [4] 100%
inactive: growth inhibition [1] 2% | inhibition [3] 2% | outcome [5] | outcome [6] | outcome [7] | outcome [8]

CCCC(CNCc1ccc(Cl)c(C(F)(F)F)c1)CNc1nc2ccncc2[nH]1 (stereo not drawn)
active: growth inhibition [4] 99%
inactive: growth inhibition [1] 8% | inhibition [2] 26% | inhibition [3] -1% | outcome [5] | outcome [6] | outcome [7] | outcome [8]

c1ccc(-n2cncn2)cc1
inactive: inhibition [2] 0% | inhibition [3] 6% | outcome [5] | outcome [6] | outcome [7] | outcome [8]
active: growth inhibition [1] 96% | growth inhibition [4] 93%

COc1ccc(NC(=O)/C=C/c2ccc(-c3ccccc3)cc2)cc1N1CCN(C)CC1
inactive: growth inhibition [1] 46% | inhibition [2] 21% | inhibition [3] 6% | outcome [5] | outcome [6] | outcome [7] | outcome [8]
active: growth inhibition [4] 90%

COc1ccc(-c2ccc(NC(=O)c3cccc(Cl)c3)c(F)c2)cc1CN1CCCN(C)CC1
inactive: growth inhibition [1] 42% | inhibition [2] 43% | inhibition [3] 0% | outcome [5] | outcome [6] | outcome [7] | outcome [8]
active: growth inhibition [4] 100%

O=C(/C=C/c1ccc(Cl)c(Cl)c1)N1CCN(C(=O)Nc2ccc(F)c(Cl)c2)CC1
active: growth inhibition [1] 87% | growth inhibition [4] 97%
inactive: inhibition [2] 19% | inhibition [3] -6% | outcome [5] | outcome [6] | outcome [7] | outcome [8]

COc1ccc(Cn2c(Nc3cccc(C(F)(F)F)c3)nc3cc(C(=O)NC(C)C)cnc32)cc1Cl
active: growth inhibition [1] 81% | growth inhibition [4] 85%
inactive: inhibition [2] -6% | inhibition [3] 1% | outcome [5] | outcome [6] | outcome [7] | outcome [8]

CCSc1ccccc1COc1c(C)nc(N)nc1N
active: inhibition [2] 54% | growth inhibition [4] 93%
inactive: growth inhibition [1] 4% | inhibition [3] 3% | outcome [5] | outcome [6] | outcome [7] | outcome [8]

CC1(C)N=C(N)N=C(N)N1OCCCOc1cccc(Cl)c1
active: growth inhibition [1] 95% | inhibition [2] 65% | growth inhibition [4] 95%
inactive: inhibition [3] -4% | outcome [5] | outcome [6] | outcome [7] | outcome [8]

COc1ccccc1CCNc1nc(C)cc(N[C@@H](CC(C)C)C(=O)NCc2cccc(F)c2)n1
inactive: inhibition [2] 20% | inhibition [3] -3% | outcome [5] | outcome [6] | outcome [7] | outcome [8]
active: growth inhibition [1] 79% | growth inhibition [4] 94%

COc1ccc2nccc([C@@H](O)CNCCCN(C)CCOc3cc(F)cc(F)c3)c2c1
inactive: inhibition [2] 11% | inhibition [3] -1% | outcome [5] | outcome [6] | outcome [7] | outcome [8]
active: growth inhibition [1] 58% | growth inhibition [4] 99%

CC(C)(C)c1ccc(O)c(CNC2CCCCC2)c1
inactive: inhibition [2] 5% | inhibition [3] -2% | outcome [5] | outcome [6] | outcome [7] | outcome [8]
active: growth inhibition [1] 98% | growth inhibition [4] 100%

COc1ccc(C=C2SC(=O)NC2=Nc2ccccc2)c(OC)c1
inactive: inhibition [3] -3% | outcome [5] | outcome [6] | outcome [7] | outcome [8]
active: growth inhibition [1] 89% | inhibition [2] 51% | growth inhibition [4] 91%

COc1cccc(C=Cc2nc(=O)c3ccccc3o2)c1OC
inactive: inhibition [2] -19% | inhibition [3] 7% | outcome [5] | outcome [6] | outcome [7] | outcome [8]
active: growth inhibition [1] 97% | growth inhibition [4] 97%

Cc1cccc2[nH]c(-c3cccc(-c4cccc(CNCCNC(=O)c5ccnn5C)c4)c3)nc12
inactive: inhibition [2] 26% | inhibition [3] -3% | outcome [5] | outcome [6] | outcome [7] | outcome [8]
active: growth inhibition [1] 71% | growth inhibition [4] 100%

O=c1cc(NCCNCc2cccc(-c3ccccc3)c2)[nH]c2ccccc12
inactive: inhibition [2] -2% | inhibition [3] -6% | outcome [5] | outcome [6] | outcome [7] | outcome [8]
active: growth inhibition [1] 68% | growth inhibition [4] 93%

Cc1noc(C)c1C(=O)N1CCCC(c2[nH]c3c(C)cccc3c2-c2ccncc2)C1 (stereo not drawn)
active: growth inhibition [1] 101% | growth inhibition [4] 102%
inactive: inhibition [2] 16% | inhibition [3] 6% | outcome [5] | outcome [6] | outcome [7] | outcome [8]

C=Cc1ccc(-c2c(C)[nH]c(C)c(Br)c2=O)cc1
active: growth inhibition [1] 96% | growth inhibition [4] 98%
inactive: inhibition [2] -2% | inhibition [3] -3% | outcome [5] | outcome [6] | outcome [7] | outcome [8]

CC[C@H](C)CNC(=O)c1cncc(-c2ccc(CNCCCc3ccccc3)cc2)c1
active: growth inhibition [1] 99% | growth inhibition [4] 101%
inactive: inhibition [2] 19% | inhibition [3] -2% | outcome [5] | outcome [6] | outcome [7] | outcome [8]

O=C(/C=C/c1ccc(Cl)c(Cl)c1)NCCCCCN1CCC(CCNC(=O)C2(c3ccc(Cl)cc3)CC2)CC1
inactive: growth inhibition [1] 16% | inhibition [3] -3% | outcome [5] | outcome [6] | outcome [7] | outcome [8]
active: inhibition [2] 96% | growth inhibition [4] 91%

CN1CCC(N2CCC(Oc3cccc(C(=O)NCCCC4CCCC4)c3)CC2)CC1
inactive: growth inhibition [1] 48% | inhibition [2] 41% | inhibition [3] -3% | outcome [5] | outcome [6] | outcome [7] | outcome [8]
active: growth inhibition [4] 101%

Cc1cc(NCc2ccccc2)nc(NCc2ccccc2)n1
inactive: growth inhibition [1] 18% | inhibition [2] 21% | inhibition [3] 5% | outcome [5] | outcome [6] | outcome [7] | outcome [8]
active: growth inhibition [4] 91%

COc1ccc2c(c1C1CCN(CCCCNC(=O)c3ccc(-c4ccc(Cl)cn4)cc3)CC1)CCCC2
inactive: growth inhibition [1] 49% | inhibition [2] 29% | inhibition [3] -2% | outcome [5] | outcome [6] | outcome [7] | outcome [8]
active: growth inhibition [4] 90%

Cc1nc(-c2nc(NCc3ccc4c(c3)OCO4)ncc2-c2ccsc2)sc1C
active: growth inhibition [1] 77% | growth inhibition [4] 97%
inactive: inhibition [2] 7% | inhibition [3] -6% | outcome [5] | outcome [6] | outcome [7] | outcome [8]

CCOc1ccc(C(=O)Nc2cc(Br)c3c(c2)CNCC3)cc1Br
inactive: growth inhibition [1] 21% | inhibition [2] 18% | inhibition [3] 0% | outcome [5] | outcome [6] | outcome [7] | outcome [8]
active: growth inhibition [4] 96%

CCCCN(Cc1cccc(C(F)(F)F)c1Cl)c1ccc(C(O)(C(F)(F)F)C(F)(F)F)cc1
inactive: inhibition [2] 10% | inhibition [3] -3% | outcome [5] | outcome [6] | outcome [7] | outcome [8]
active: growth inhibition [1] 55% | growth inhibition [4] 91%

O=C(Nc1ccc(OC(F)(F)F)cc1)NC1CCN(c2ccnc3ccccc23)CC1
inactive: growth inhibition [1] 40% | inhibition [2] 40% | inhibition [3] -7% | outcome [5] | outcome [6] | outcome [7] | outcome [8]
active: growth inhibition [4] 101%

COc1ccc(NC(=O)Nc2ccc(C)c(-c3ccc(C(=O)NCCN4CCCC4)cc3)c2)cc1
inactive: growth inhibition [1] 1% | inhibition [2] 18% | inhibition [3] 3% | outcome [5] | outcome [6] | outcome [7] | outcome [8]
active: growth inhibition [4] 95%

COc1c(C)[nH]c(C)c(-c2ccc(Oc3cccc(C(F)(F)F)c3)cc2)c1=O
inactive: inhibition [2] 40% | inhibition [3] 3% | outcome [5] | outcome [6] | outcome [7] | outcome [8]
active: growth inhibition [1] 96% | growth inhibition [4] 98%

COCCn1c(Sc2ccc(C#N)c([N+](=O)[O-])c2)nnc1-c1ccc(N(C)C)cc1
active: growth inhibition [1] 66% | growth inhibition [4] 89%
inactive: inhibition [2] 2% | inhibition [3] -6% | outcome [5] | outcome [6] | outcome [7] | outcome [8]

Fc1ccccc1C=NNc1ccnc2ccccc12
inactive: growth inhibition [1] 26% | inhibition [2] 8% | inhibition [3] 0% | outcome [5] | outcome [6] | outcome [7] | outcome [8]
active: growth inhibition [4] 94%

Cc1ccc(C(=O)Nc2cccc([N+](=O)[O-])c2)cc1S(=O)(=O)N1CC(C)CC(C)C1 (stereo not drawn)
inactive: growth inhibition [1] 42% | inhibition [2] 24% | inhibition [3] -1% | outcome [5] | outcome [6] | outcome [7] | outcome [8]
active: growth inhibition [4] 100%
